According to PubChem BioAssay (NCI):
The panel holds about 79,000 compounds, 15% with a hit somewhere; the sample as a whole holds those more often. Values without a mark were called inactive. The source made the active and inactive calls. Rule as the data show it: active = growth inhibition above about 70%; inactive = the rest.

How the values were obtained:
[1] = NCI Yeast Anticancer Drug Screen. Data for the rad52 strain (AID 147);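 also: 0% = growth of vehicle-treated control cultures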; conditions: S. cerevisiae rad52 mutant growth inhibition, active compounds read high
Procedure, shortened: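 The repair-mutant yeast strain was incubated with compounds, then growth was read and inhibition derived relative to vehicle.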

[2] = NCI Yeast Anticancer Drug Screen. Data for the wt1 strain (AID 149);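 also: 0% = growth of vehicle-treated wt1 cultures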; conditions: S. cerevisiae wt1 strain (SPY 50644) growth inhibition, active compounds read high
Procedure, shortened: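 Using yeast strain wt1, compound-induced growth inhibition was determined against vehicle-treated cultures.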

[3] = NCI Yeast Anticancer Drug Screen. Data for the rad50EPP+ strain (AID 151);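 also: 0% = growth of vehicle-treated control cultures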; conditions: S. cerevisiae rad50 mutant strain, active compounds read high
Procedure, shortened: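 Vehicle-normalised growth inhibition; rad50EPP+ yeast strain, altered in DNA damage repair, compound-treated.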

[4] = NCI Yeast Anticancer Drug Screen. Data for the mgt1 strain (AID 153); conditions: S. cerevisiae mgt1 mutant growth inhibition, active compounds read high
Procedure, shortened: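 Vehicle-normalized growth inhibition is determined in mgt1 yeast, a strain selected for a defined alteration in DNA repair or cell cycle control.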

[5] = NCI Yeast Anticancer Drug Screen. Data for the rad50 strain (AID 155);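 also: 0% = growth of vehicle-only cultures of the same strain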; conditions: S. cerevisiae rad50 strain growth inhibition, active compounds read high
Procedure, shortened: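 Relative growth inhibition (compound vs vehicle) was measured in yeast with a defined repair-gene alteration.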

[6] = NCI Yeast Anticancer Drug Screen. Data for the mec2-1 strain (AID 157); conditions: S. cerevisiae mec2-1 strain, active compounds read high
Procedure, shortened: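 Mutant yeast (mec2-1) grown with compound; growth inhibition relative to vehicle control reported.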

[7] = NCI Yeast Anticancer Drug Screen. Data for the rad14 strain (AID 159);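 also: 0% = growth of vehicle-treated control cultures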; conditions: S. cerevisiae rad14 strain growth inhibition, active compounds read high
Procedure, shortened: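 Screen for anticancer potential: a yeast strain altered in DNA damage repair is grown with compound, and reduced growth is quantified against vehicle controls.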

[8] = NCI Yeast Anticancer Drug Screen. Data for the sgs1 mgt1 strain (AID 161);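 also: 0% = growth of cultures given vehicle only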; conditions: S. cerevisiae sgs1 mgt1 strain, active compounds read high
Procedure, shortened: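 Percent growth inhibition was derived by comparing compound-exposed mutant yeast with vehicle-exposed cultures. The strain carries alterations in DNA damage repair.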

[9] = NCI Yeast Anticancer Drug Screen. Data for the CLN2oe strain (AID 163);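 also: 0% = growth of vehicle-only control cultures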; conditions: S. cerevisiae CLN2oe strain, active compounds read high
Procedure, shortened: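 Compounds are applied to yeast harbouring a defined cell-cycle control change; reduced growth compared with vehicle-treated controls gives the value.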

[10] = NCI Yeast Anticancer Drug Screen. Data for the cln2 rad14 strain (AID 165);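 also: 0% = growth equal to vehicle treated cultures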; conditions: S. cerevisiae cln2 rad14 strain, active compounds read high
Procedure, shortened: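 Readout is yeast growth inhibition versus vehicle-treated controls, using a strain with cln2 and rad14 alterations exposed to compound.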

[11] = NCI Yeast Anticancer Drug Screen. Data for the bub3 strain (AID 167); conditions: S. cerevisiae bub3 mutant strain, active compounds read high
Procedure, shortened: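 Screening used yeast with an engineered genetic alteration affecting cell cycle control. Compound-exposed cultures were compared with vehicle cultures, and reduced growth was taken as inhibition.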

[12] = NCI Yeast Anticancer Drug Screen. Data for the wt2 strain (AID 169);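 also: 0% = growth of vehicle-treated yeast cultures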; conditions: S. cerevisiae wt2 strain growth inhibition, active compounds read high
Procedure, shortened: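 Against vehicle-treated controls, the growth of yeast exposed to each compound was compared, and the inhibition was recorded.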

[13] = NCI Yeast Anticancer Drug Screen. Data for the mlh1 strain (AID 171);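 also: 0% = growth of vehicle-treated control cultures of the same strain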; conditions: S. cerevisiae mlh1 strain growth inhibition, active compounds read high
Procedure, shortened: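 Measured: yeast growth. Reference: vehicle-treated controls. Organism: strain with a defined alteration affecting DNA damage repair or cell cycle control, treated with compound.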

[14] = NCI Yeast Anticancer Drug Screen. Data for the sgs1 strain (AID 173);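 also: 0% = growth of vehicle-only control cultures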; conditions: S. cerevisiae sgs1 mutant, active compounds read high
Procedure, shortened: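 Each compound was added to cultures of the altered yeast strain. Growth was recorded, and inhibition was derived by comparison with vehicle controls.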

[15] = NCI Yeast Anticancer Drug Screen. Data for the mlh1 rad18 strain (AID 175); conditions: S. cerevisiae mlh1 rad18 strain growth inhibition, active compounds read high
Procedure, shortened: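 Genetically defined yeast (DNA repair-deficient) exposed to compounds; growth inhibition determined relative to vehicle.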

[16] = NCI Yeast Anticancer Drug Screen. Data for the rad18 strain (AID 177); conditions: S. cerevisiae rad18 mutant growth inhibition, active compounds read high
Procedure, shortened: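 Vehicle-treated cultures served as the baseline for scoring compound-induced growth inhibition in DNA-repair-mutant yeast.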

[17] = at 5.0 µM (retest, dose inferred, filed as 0.5)
[18] = at 50.0 µM (retest, dose inferred, filed as 5.0)

## COc1ccc(/C=C2\NC(=S)N(/C=C3\C(=O)Oc4ccccc4C3=O)C2=O)cc1
[1]; at 1.2 µM
  growth inhibition: -1%
[1]; at 3.7 µM
  growth inhibition: -1%
[1]; at 11.0 µM
  growth inhibition: 3%
[1]; at 33.0 µM
  growth inhibition: 5%
[1]; at 100.0 µM
  growth inhibition: 21%
[2]; at 1.2 µM
  growth inhibition: 1%
[2]; at 3.7 µM
  growth inhibition: 1%
[2]; at 11.0 µM
  growth inhibition: 1%
[2]; at 33.0 µM
  growth inhibition: 4%
[2]; at 100.0 µM
  growth inhibition: 15%
[3]; at 1.2 µM
  growth inhibition: -2%
[3]; at 3.7 µM
  growth inhibition: -3%
[3]; at 11.0 µM
  growth inhibition: -1%
[3]; at 33.0 µM
  growth inhibition: -1%
[3]; at 100.0 µM
  growth inhibition: -2%
[4]; at 1.2 µM
  growth inhibition: -5%
[4]; at 3.7 µM
  growth inhibition: -5%
[4]; at 11.0 µM
  growth inhibition: -3%
[4]; at 33.0 µM
  growth inhibition: -8%
[4]; at 100.0 µM
  growth inhibition: 28%
[5]; at 1.2 µM
  growth inhibition: -4%
[5]; at 3.7 µM
  growth inhibition: 4%
[5]; [17]
  growth inhibition: 3%
[5]; at 11.0 µM
  growth inhibition: -17%
[5]; at 33.0 µM
  growth inhibition: 5%
[5]; [18]
  growth inhibition: 24%
[5]; at 50.0 µM
  growth inhibition: 70.2% (active)
[5]; at 100.0 µM
  growth inhibition: 20%
[6]; at 1.2 µM
  growth inhibition: 0%
[6]; at 3.7 µM
  growth inhibition: 1%
[6]; [17]
  growth inhibition: -1%
[6]; at 11.0 µM
  growth inhibition: 3%
[6]; at 33.0 µM
  growth inhibition: 15%
[6]; [18]
  growth inhibition: 1%
[6]; at 50.0 µM
  growth inhibition: 56.2%
[6]; at 100.0 µM
  growth inhibition: 24%
[7]; at 1.2 µM
  growth inhibition: 1%
[7]; at 3.7 µM
  growth inhibition: 0%
[7]; at 11.0 µM
  growth inhibition: 2%
[7]; at 33.0 µM
  growth inhibition: 7%
[7]; at 100.0 µM
  growth inhibition: 21%
[8]; [17]
  growth inhibition: 0%
[8]; [18]
  growth inhibition: 8%
[8]; at 50.0 µM
  growth inhibition: 84.2% (active)
[9]; at 1.2 µM
  growth inhibition: -6%
[9]; at 3.7 µM
  growth inhibition: -6%
[9]; at 11.0 µM
  growth inhibition: -9%
[9]; at 33.0 µM
  growth inhibition: 11%
[9]; at 100.0 µM
  growth inhibition: 34%
[10]; [17]
  growth inhibition: 41%
[10]; [18]
  growth inhibition: 26%
[10]; at 50.0 µM
  growth inhibition: 89.2% (active)
[11]; at 1.2 µM
  growth inhibition: -3%
[11]; at 3.7 µM
  growth inhibition: -2%
[11]; [17]
  growth inhibition: -5%
[11]; at 11.0 µM
  growth inhibition: -2%
[11]; at 33.0 µM
  growth inhibition: 4%
[11]; [18]
  growth inhibition: 4%
[11]; at 50.0 µM
  growth inhibition: 79.2% (active)
[11]; at 100.0 µM
  growth inhibition: 15%
[12]; at 1.2 µM
  growth inhibition: -6%
[12]; at 3.7 µM
  growth inhibition: -1%
[12]; at 11.0 µM
  growth inhibition: -1%
[12]; at 33.0 µM
  growth inhibition: 5%
[12]; at 100.0 µM
  growth inhibition: 27%
[13]; at 1.2 µM
  growth inhibition: -1%
[13]; at 3.7 µM
  growth inhibition: 1%
[13]; at 11.0 µM
  growth inhibition: 1%
[13]; at 33.0 µM
  growth inhibition: 9%
[13]; at 100.0 µM
  growth inhibition: 25%
[14]; at 1.2 µM
  growth inhibition: 0%
[14]; at 3.7 µM
  growth inhibition: 2%
[14]; at 11.0 µM
  growth inhibition: 2%
[14]; at 33.0 µM
  growth inhibition: 20%
[14]; at 100.0 µM
  growth inhibition: 35%
[15]; [17]
  growth inhibition: 4%
[15]; [18]
  growth inhibition: 2%
[15]; at 50.0 µM
  growth inhibition: 72.8% (active)
[16]; at 1.2 µM
  growth inhibition: -3%
[16]; at 3.7 µM
  growth inhibition: -1%
[16]; at 11.0 µM
  growth inhibition: 1%
[16]; at 33.0 µM
  growth inhibition: 5%
[16]; at 100.0 µM
  growth inhibition: 14%

## Cc1ccc2c(c1)C1(SC(C)C(=O)N1c1ccc(Cl)cc1)C(=O)N2 (stereo unspecified)
[1]; at 1.2 µM
  growth inhibition: 0%
[1]; at 3.7 µM
  growth inhibition: 4%
[1]; at 11.0 µM
  growth inhibition: 16%
[1]; at 33.0 µM
  growth inhibition: 96% (active)
[1]; at 100.0 µM
  growth inhibition: 99% (active)
[2]; at 1.2 µM
  growth inhibition: 0%
[2]; at 3.7 µM
  growth inhibition: 5%
[2]; at 11.0 µM
  growth inhibition: 4%
[2]; at 33.0 µM
  growth inhibition: 55%
[2]; at 100.0 µM
  growth inhibition: 99% (active)
[3]; at 1.2 µM
  growth inhibition: -2%
[3]; at 3.7 µM
  growth inhibition: -1%
[3]; at 11.0 µM
  growth inhibition: 1%
[3]; at 33.0 µM
  growth inhibition: -2%
[3]; at 100.0 µM
  growth inhibition: -3%
[4]; at 1.2 µM
  growth inhibition: -5%
[4]; at 3.7 µM
  growth inhibition: -6%
[4]; at 11.0 µM
  growth inhibition: 3%
[4]; at 33.0 µM
  growth inhibition: 94% (active)
[4]; at 100.0 µM
  growth inhibition: 99% (active)
[5]; at 1.2 µM
  growth inhibition: -2%
[5]; at 3.7 µM
  growth inhibition: 1%
[5]; [17]
  growth inhibition: 12%
[5]; at 11.0 µM
  growth inhibition: 9%
[5]; at 33.0 µM
  growth inhibition: 94% (active)
[5]; [18]
  growth inhibition: 97% (active)
[5]; at 50.0 µM
  growth inhibition: 98.8% (active)
[5]; at 100.0 µM
  growth inhibition: 99% (active)
[6]; at 1.2 µM
  growth inhibition: -2%
[6]; at 3.7 µM
  growth inhibition: 5%
[6]; [17]
  growth inhibition: -12%
[6]; at 11.0 µM
  growth inhibition: 12%
[6]; at 33.0 µM
  growth inhibition: 85% (active)
[6]; [18]
  growth inhibition: 17%
[6]; at 50.0 µM
  growth inhibition: 98.5% (active)
[6]; at 100.0 µM
  growth inhibition: 99% (active)
[7]; at 1.2 µM
  growth inhibition: -3%
[7]; at 3.7 µM
  growth inhibition: 3%
[7]; at 11.0 µM
  growth inhibition: 12%
[7]; at 33.0 µM
  growth inhibition: 96% (active)
[7]; at 100.0 µM
  growth inhibition: 99% (active)
[8]; [17]
  growth inhibition: 8%
[8]; [18]
  growth inhibition: 94% (active)
[8]; at 50.0 µM
  growth inhibition: 99.4% (active)
[9]; at 1.2 µM
  growth inhibition: -1%
[9]; at 3.7 µM
  growth inhibition: -11%
[9]; at 11.0 µM
  growth inhibition: 4%
[9]; at 33.0 µM
  growth inhibition: 91% (active)
[9]; at 100.0 µM
  growth inhibition: 99% (active)
[10]; [17]
  growth inhibition: 4%
[10]; [18]
  growth inhibition: 49%
[10]; at 50.0 µM
  growth inhibition: 97.7% (active)
[11]; at 1.2 µM
  growth inhibition: 3%
[11]; at 3.7 µM
  growth inhibition: 10%
[11]; [17]
  growth inhibition: 19%
[11]; at 11.0 µM
  growth inhibition: 30%
[11]; at 33.0 µM
  growth inhibition: 90% (active)
[11]; [18]
  growth inhibition: 88% (active)
[11]; at 50.0 µM
  growth inhibition: 74.5% (active)
[11]; at 100.0 µM
  growth inhibition: 99% (active)
[12]; at 1.2 µM
  growth inhibition: -2%
[12]; at 3.7 µM
  growth inhibition: 1%
[12]; at 11.0 µM
  growth inhibition: 8%
[12]; at 33.0 µM
  growth inhibition: 98% (active)
[12]; at 100.0 µM
  growth inhibition: 99% (active)
[13]; at 1.2 µM
  growth inhibition: -1%
[13]; at 3.7 µM
  growth inhibition: 3%
[13]; at 11.0 µM
  growth inhibition: 17%
[13]; at 33.0 µM
  growth inhibition: 95% (active)
[13]; at 100.0 µM
  growth inhibition: 99% (active)
[14]; at 1.2 µM
  growth inhibition: 2%
[14]; at 3.7 µM
  growth inhibition: 7%
[14]; at 11.0 µM
  growth inhibition: 25%
[14]; at 33.0 µM
  growth inhibition: 94% (active)
[14]; at 100.0 µM
  growth inhibition: 99% (active)
[15]; [17]
  growth inhibition: 51%
[15]; [18]
  growth inhibition: 98% (active)
[15]; at 50.0 µM
  growth inhibition: 99% (active)
[16]; at 1.2 µM
  growth inhibition: 4%
[16]; at 3.7 µM
  growth inhibition: 17%
[16]; at 11.0 µM
  growth inhibition: 54%
[16]; at 33.0 µM
  growth inhibition: 97% (active)
[16]; at 100.0 µM
  growth inhibition: 98% (active)
